Conditions in all cases: mRNA level, 48 h; actives raise or lower the signal
Read-out in experiment [1]: Tumor necrosis factor receptor superfamily member 6 (Homo sapiens) (UniProt P25445)
Put plainly: LTEA_HepaRG_FAS: Life Technologies and Expression Analysis (LTEA) Assay for Fas cell surface death receptor (FAS) using HepaRG (AID 2283447). In a few lines:
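FAS transcript level was measured by TaqMan qRT-PCR against three housekeeping genes after 48 h chemical exposure. Cells were HepaRG, 0.5% DMSO vehicle, with a top concentration of 100 uM and half-log dilutions over eight points, in duplicate.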

Read-out in experiment [2]: Cyclin D2 (CCND2), CCND2 (gene 894)
As to the kind of experiment: LTEA_HepaRG_CCND2: Life Technologies and Expression Analysis (LTEA) Assay for Cyclin D2 (CCND2) using HepaRG (AID 2283449). In a few lines:
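CCND2 transcript levels, quantified by qRT-PCR and normalised to three housekeeping genes, were fitted bidirectionally against 0.5% DMSO. HepaRG cultures were dosed 48 h in duplicate with an 8-point half-log series up to 100 uM.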

Read-out in experiment [3]: flavin-containing dimethylaniline monooxygenases 3 (FMO3), FMO3 (gene 2328)
Put plainly: LTEA_HepaRG_FMO3: Life Technologies and Expression Analysis (LTEA) Assay for flavin-containing dimethylaniline monooxygenases 3 (FMO3) using HepaRG (AID 2283453). The gist of the method: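 Eight-point concentration-response in serum-free HepaRG cultures (top 100 uM, 0.5% DMSO, 48 h). Read-out: FMO3 mRNA level normalized to three endogenous control genes, fitted bidirectionally versus vehicle.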

Read-out in experiment [4]: Cytochrome P450 (CYP1A1), CYP1A1 (gene 1543)
As to the kind of experiment: LTEA_HepaRG_CYP1A1: Life Technologies and Expression Analysis (LTEA) Assay for Cytochrome P450 (CYP1A1) using HepaRG (AID 2283454). In a few lines:
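Differentiated human HepaRG cells, after 48 h plating, exposed in duplicate for 48 h in serum-free induction medium to 8 half-log concentrations up to 100 uM in 0.5% DMSO. CYP1A1 mRNA by qRT-PCR, normalized to ACTB/GAPDH/POLR2A; bidirectional fit versus DMSO.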

Read-out in experiment [5]: CFLAR gene, CFLAR (gene 8837)
As to the kind of experiment: LTEA_HepaRG_CFLAR: Life Technologies and Expression Analysis (LTEA) Assay for CFLAR gene using HepaRG (AID 2283455). In a few lines: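 Transcript level by qRT-PCR (normalized to ACTB, GAPDH and POLR2A) after 48 h chemical exposure of HepaRG cells, top concentration 100 uM with half-log steps, 0.5% DMSO vehicle, duplicates; fitted bidirectionally against DMSO baseline.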

Read-out in experiment [6]: Forkhead box O1 (FOXO1), FOXO1 (gene 2308)
As to the kind of experiment: LTEA_HepaRG_FOXO1: Life Technologies and Expression Analysis (LTEA) Assay for Forkhead box O1 (FOXO1) using HepaRG (AID 2283456). In a few lines:
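FOXO1 transcript quantified by qRT-PCR after 48 h chemical exposure (top 100 uM, half-log steps, 0.5% DMSO) of HepaRG cells, housekeeping-normalized (ACTB/GAPDH/POLR2A). Changes fitted in both directions relative to vehicle.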

Read-out in experiment [7]: growth arrest and DNA damage 45 (GADD45A), GADD45A (gene 1647)
As to the kind of experiment: LTEA_HepaRG_GADD45A: Life Technologies and Expression Analysis (LTEA) Assay for growth arrest and DNA damage 45 (GADD45A) using HepaRG (AID 2283458). The gist of the method:
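HepaRG, 48 h exposure, 8 conc. (top 100 uM, half-log steps), 0.5% DMSO vehicle, duplicates. Read-out: qRT-PCR mRNA level, housekeeping-normalized (ACTB/GAPDH/POLR2A). Curves fit bidirectionally vs DMSO baseline.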

Read-out in experiment [8]: Forkhead box O3 (FOXO3), FOXO3 (gene 2309)
Put plainly: LTEA_HepaRG_FOXO3: Life Technologies and Expression Analysis (LTEA) Assay for Forkhead box O3 (FOXO3) using HepaRG (AID 2283459). The gist of the method: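 FOXO3 transcript measured by qRT-PCR (normalized to ACTB, GAPDH, POLR2A) after 48 h exposure of HepaRG cells in serum-free induction medium. Duplicates, eight half-log concentrations up to 100 uM, 0.5% DMSO; gain or loss fitted against DMSO.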

Read-out in experiment [9]: ABC Transporter (ABCB1), ABCB1 (gene 5243)
As to the kind of experiment: LTEA_HepaRG_ABCB1: Life Technologies and Expression Analysis (LTEA) Assay for ABC Transporter (ABCB1) using HepaRG (AID 2283460). In a few lines:
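ABCB1 transcript level measured by TaqMan qRT-PCR against three housekeeping genes after 48 h chemical exposure of differentiated HepaRG cells. Top concentration 100 uM, half-log steps, eight points, 0.5% DMSO vehicle; bidirectional fit relative to DMSO.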

Read-out in experiment [10]: growth arrest and DNA damage 45 (GADD45B), GADD45B (gene 4616)
As to the kind of experiment: LTEA_HepaRG_GADD45B: Life Technologies and Expression Analysis (LTEA) Assay for growth arrest and DNA damage 45 (GADD45B) using HepaRG (AID 2283461). The gist of the method: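 Differentiated human HepaRG cells in serum-free induction medium exposed 48 h in duplicate to eight concentrations, top 100 uM, half-log steps, 0.5% DMSO. GADD45B mRNA by TaqMan qRT-PCR, normalized to ACTB, GAPDH, POLR2A; bidirectional fit versus DMSO.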

Read-out in experiment [11]: ABC Transporter (ABCC3), ABCC3 (gene 8714)
As to the kind of experiment: LTEA_HepaRG_ABCC3: Life Technologies and Expression Analysis (LTEA) Assay for ABC Transporter (ABCC3) using HepaRG (AID 2283462). In a few lines: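 Differentiated human HepaRG cells exposed 48 h in serum-free induction medium, 0.5% DMSO vehicle, 8-point half-log series to 100 uM in duplicate. ABCC3 mRNA by qRT-PCR, normalised to ACTB, GAPDH, POLR2A; bidirectional fit vs DMSO.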

Read-out in experiment [12]: ABC Transporter (ABCB11), ABCB11 (gene 8647)
As to the kind of experiment: LTEA_HepaRG_ABCB11: Life Technologies and Expression Analysis (LTEA) Assay for ABC Transporter (ABCB11) using HepaRG (AID 2283463). In a few lines: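 ABCB11 transcript levels quantified by TaqMan qRT-PCR against three housekeeping genes after 48 h chemical exposure of HepaRG cultures. Concentrations up to 100 uM in half-log steps, 0.5% DMSO vehicle; both induction and suppression scored.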

Read-out in experiment [13]: ABC Transporter (ABCC2), ABCC2 (gene 1244)
Put plainly: LTEA_HepaRG_ABCC2: Life Technologies and Expression Analysis (LTEA) Assay for ABC Transporter (ABCC2) using HepaRG (AID 2283464). The gist of the method:
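Differentiated HepaRG cells in serum-free induction medium exposed 48 h to eight half-log concentrations up to 100 uM, 0.5% DMSO, in duplicate. ABCC2 mRNA measured by qRT-PCR (TaqMan, Fluidigm), normalized to ACTB, GAPDH and POLR2A. Fitted in both directions against DMSO.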

Read-out in experiment [14]: Broad substrate specificity ATP-binding cassette transporter ABCG2 (Homo sapiens) (UniProt Q9UNQ0)
Put plainly: LTEA_HepaRG_ABCG2: Life Technologies and Expression Analysis (LTEA) Assay for ABC Transporter (ABCG2) using HepaRG (AID 2283465). The gist of the method: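 ABCG2 transcript was quantified by TaqMan qRT-PCR against three housekeeping genes in HepaRG cells. Cells were treated in duplicate for 48 h across an 8-point half-log series up to 100 uM, with 0.5% DMSO vehicle. Gain or loss versus DMSO was fit.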

Read-out in experiment [15]: ATP-citrate lyase (ACLY), ACLY (gene 47)
Put plainly: LTEA_HepaRG_ACLY: Life Technologies and Expression Analysis (LTEA) Assay for ATP-citrate lyase (ACLY) using HepaRG (AID 2283466). In a few lines: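 ACLY mRNA quantified by qRT-PCR on Fluidigm arrays against three housekeeping genes, after 48 h chemical treatment of HepaRG cells (top concentration 100 uM, half-log steps, 0.5% DMSO vehicle). Up- or down-regulation fitted relative to DMSO.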

Read-out in experiment [16]: Peroxisomal acyl-coenzyme A oxidase 1 (ACOX1) gene, ACOX1 (gene 51)
Put plainly: LTEA_HepaRG_ACOX1: Life Technologies and Expression Analysis (LTEA) Assay for Peroxisomal acyl-coenzyme A oxidase 1 (ACOX1) gene using HepaRG (AID 2283467). The gist of the method: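 ACOX1 transcript levels were quantified by TaqMan qRT-PCR against three housekeeping genes after 48 h chemical exposure of differentiated human HepaRG cells. Exposure used eight half-log steps topping at 100 uM, 0.5% DMSO vehicle, in duplicate. Bidirectional curve fits were made relative to DMSO.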

Read-out in experiment [17]: Alkaline Phosphatase, Placental (ALPP) gene, ALPP (gene 250)
Put plainly: LTEA_HepaRG_ALPP: Life Technologies and Expression Analysis (LTEA) Assay for Alkaline Phosphatase, Placental (ALPP) gene using HepaRG (AID 2283468). The gist of the method:
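HepaRG cells plated 48 h, then exposed in duplicate for 48 h in serum-free induction medium to 8-point half-log series from 100 uM in 0.5% DMSO. ALPP mRNA by TaqMan qRT-PCR, normalized to ACTB/GAPDH/POLR2A; bidirectional fit versus DMSO.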

Read-out in experiment [18]: Bcl-2 (BAD) gene, BAD (gene 572)
Put plainly: LTEA_HepaRG_BAD: Life Technologies and Expression Analysis (LTEA) Assay for Bcl-2 (BAD) gene using HepaRG (AID 2283469). In a few lines: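 Read-out: qRT-PCR of BAD mRNA, normalized to three housekeeping genes. Human HepaRG cultures got 48 h chemical exposure in 0.5% DMSO, duplicate eight-point half-log series topping at 100 uM. Gain or loss of signal fitted versus DMSO vehicle.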

Read-out in experiment [19]: Bcl-2 (BAX) gene, BAX (gene 581)
As to the kind of experiment: LTEA_HepaRG_BAX: Life Technologies and Expression Analysis (LTEA) Assay for Bcl-2 (BAX) gene using HepaRG (AID 2283470). In a few lines: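 qRT-PCR read-out of BAX mRNA, normalized to three housekeeping genes, after 48 h chemical exposure of human HepaRG cells in serum-free induction medium; eight-point half-log series, top 100 uM, 0.5% DMSO vehicle; bidirectional fit versus DMSO.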

This is an account of results in PubChem BioAssay (EPA / NIEHS).

Several values for one entry are separate records, joined by “and”; a condition that tells them apart may be missing. Equal values may be shown once. Some structures have more than one record in an assay (separate samples or runs), and their calls can disagree. Activity calls are given as the source filed them. The calls were made as follows: active = hit-call score of the fitted dose curve at least 0.9, where 1 is the maximum; inactive = score below 0.9.

Chain of Broad substrate specificity ATP-binding cassette transporter ABCG2 (Homo sapiens) (Q9UNQ0 whole entry, looked up): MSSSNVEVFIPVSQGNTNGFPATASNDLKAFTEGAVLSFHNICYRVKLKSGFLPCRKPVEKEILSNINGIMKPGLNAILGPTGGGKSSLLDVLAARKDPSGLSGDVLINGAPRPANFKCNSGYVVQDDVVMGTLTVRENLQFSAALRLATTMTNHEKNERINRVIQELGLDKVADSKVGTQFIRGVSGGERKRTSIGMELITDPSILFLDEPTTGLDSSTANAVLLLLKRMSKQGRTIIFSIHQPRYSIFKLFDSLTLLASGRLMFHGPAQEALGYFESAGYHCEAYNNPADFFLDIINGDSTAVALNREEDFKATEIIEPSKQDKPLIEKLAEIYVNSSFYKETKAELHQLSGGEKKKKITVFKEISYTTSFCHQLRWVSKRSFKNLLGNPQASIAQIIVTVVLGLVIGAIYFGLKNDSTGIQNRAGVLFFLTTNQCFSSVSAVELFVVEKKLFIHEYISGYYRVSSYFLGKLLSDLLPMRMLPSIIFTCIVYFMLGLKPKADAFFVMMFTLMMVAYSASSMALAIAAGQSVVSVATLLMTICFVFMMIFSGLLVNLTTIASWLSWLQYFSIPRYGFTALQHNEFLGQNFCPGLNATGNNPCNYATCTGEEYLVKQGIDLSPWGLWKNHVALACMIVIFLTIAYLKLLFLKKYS

Usually AC50 stands for the midpoint of the concentration-response curve, whichever way the signal moves. For the compound `COc1cc(-c2ccc(N)c(OC)c2)ccc1N`, the compound was classed as inactive in experiment [1], in [2], in experiment [3], in [5], in experiment [6] and in [7]. Moreover, the call in experiment [8], in experiment [9], in experiment [10], in [11], in experiment [12] and in experiment [13] was inactive. In addition, the compound was called inactive in [14], in [15], in experiment [16], in experiment [17], in [18] and in experiment [19]. For the same compound, the AC50 in experiment [3] is 72.6 µM (active); in experiment [4] it was 20.6 µM (active) and 24.2 µM (active); in [9], 50 µM (active); in experiment [10], 50 µM (active); in [12], 71.5 µM (active); in experiment [13], 50 µM (active). Besides, the AC50 in experiment [14] is 25 µM (active).
`Cn1sc(Cl)cc1=O`: the compound was classed as inactive in experiment [1], in [2], in [3], in experiment [4], in [5] and in [6]. In addition, the call in experiment [7], in experiment [8], in experiment [9], in experiment [10], in [11] and in [12] was inactive. Besides, the call in [13], in experiment [14], in experiment [15], in experiment [16], in [17] and in [18] was inactive. Besides, the compound was called inactive in [19].
Consider `O=c1[nH]c(=O)[nH]c(=O)[nH]1`, for which the compound was classed as inactive in [1], in [2], in experiment [3], in [4], in experiment [5] and in experiment [6]. The compound was called inactive in experiment [7], in [8], in experiment [9], in [10], in [11] and in experiment [12]. Further, the compound was called inactive in [13], in experiment [14], in experiment [15], in experiment [16], in experiment [17] and in [18]. Besides, the compound was called inactive in [19].
